# Over roughly 33,000 sequences, “E-score (-0.5 to 0.5)” has its median near -0.054; the highest 2% begin near 0.35. This is one part of a sample in which the highest values are shown more often than they occur.
# Target: T1, Stb5 (UniProt P38699)
# T1 sequence: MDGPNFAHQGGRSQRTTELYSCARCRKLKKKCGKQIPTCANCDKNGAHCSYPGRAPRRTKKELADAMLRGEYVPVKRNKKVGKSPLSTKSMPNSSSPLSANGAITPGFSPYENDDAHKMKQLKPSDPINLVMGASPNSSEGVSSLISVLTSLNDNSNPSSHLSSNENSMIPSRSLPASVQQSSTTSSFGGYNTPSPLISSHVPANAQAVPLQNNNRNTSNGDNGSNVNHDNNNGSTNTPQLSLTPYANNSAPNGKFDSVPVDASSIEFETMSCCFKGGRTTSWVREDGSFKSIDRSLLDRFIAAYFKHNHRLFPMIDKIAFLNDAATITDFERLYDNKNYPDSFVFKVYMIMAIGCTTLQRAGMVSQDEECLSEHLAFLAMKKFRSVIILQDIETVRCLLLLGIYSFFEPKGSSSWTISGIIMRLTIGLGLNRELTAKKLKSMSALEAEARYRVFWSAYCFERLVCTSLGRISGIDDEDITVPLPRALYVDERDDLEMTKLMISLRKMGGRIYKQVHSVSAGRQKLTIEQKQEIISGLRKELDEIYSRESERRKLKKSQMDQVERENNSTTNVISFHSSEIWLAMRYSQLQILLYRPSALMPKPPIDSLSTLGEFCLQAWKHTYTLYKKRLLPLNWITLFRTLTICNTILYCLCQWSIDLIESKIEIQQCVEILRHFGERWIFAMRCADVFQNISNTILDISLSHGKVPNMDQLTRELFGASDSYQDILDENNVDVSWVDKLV
# Test: PBM E-score (8-mer binding enrichment) (E-score (-0.5 to 0.5)); higher = stronger / more preferred TF binding
# Details: protein concentration: 200 nM; construct: GST-full length
# Protocol: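 Universal 'all 10-mer' protein binding microarrays (Agilent AMADID 015681) probed with GST-tagged S. cerevisiae TFs (full-length or DBD) made by in vitro transcription/translation (PURExpress), about 100-200 nM. Bound TF was detected with fluorescent anti-GST. Each ungapped 8-mer (which stands for itself and its reverse complement) is scored by the PBM enrichment score (E-score), a modified Wilcoxon-Mann-Whitney statistic from -0.5 to +0.5, computed with the Universal PBM Analysis Suite. Scale: above 0.35 generally sequence-specific binding.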
row,Sequence,PBM E-score
1,CGTGCAAA,-0.0367
2,AATTACCC,0.0888
3,CCACCGGC,0.322
4,AGACGCCA,-0.181
5,ATAGAGTA,-0.0125
6,ATAGACCA,-0.188
7,AAGGCCGA,0.46
8,ACCGCTGA,0.255
9,TCAGCTAA,-0.245
10,GGGTATCA,-0.079
11,CTCCGCCC,0.397
12,CTTCGGCA,0.209
13,ACCCCTGA,-0.108
14,CCAGAACG,-0.0165
15,TACGGTGA,0.16
16,ACCCATCG,0.1
17,AAGGCCGT,0.421
18,GATGAGAC,-0.136
19,CGCGGAGA,0.287
20,AATCTTGG,-0.0505
21,ACCCGCCC,0.276
22,CCGCGGAA,0.265
23,ACAGCACC,0.202
24,AATCGCCG,0.407
25,AACCGCGC,0.273

row,Sequence,PBM E-score
1,AGACCTTC,-0.109
2,CAGGCCGG,0.11
3,ACGCCATG,-0.293
4,CAGCACTG,-0.172
5,ACAAGTGT,-0.136
6,GTATCGGA,0.263
7,ATCTTTGA,-0.157
8,CACCGAGG,0.23
9,GATTCTCC,0.112
10,ACACCGGA,0.402
11,ACCCGCCG,0.318
12,CACTCCGG,0.219
13,AACACCGA,0.479
14,CGGGGTGA,0.432
15,CGCCTGGA,-0.0581
16,GGTACCGA,0.286
17,CGGGTTTA,0.467
18,GCGGTGCA,0.259
19,ACTAGACA,-0.184
20,TCAGTTCA,-0.229
21,AATCGGAG,0.263
22,AATCCTAG,-0.0194
23,GCCGCCCC,0.388
24,CCGACCGA,0.314
25,TATGCACA,-0.16

row,Sequence,PBM E-score
1,GGGTCTCA,0.00241
2,CGCCGATC,0.363
3,CAAGGCCG,0.236
4,ACCGTCGG,0.392
5,AAACCCGG,0.395
6,ACGCCGTA,0.204
7,CGGGCGGC,0.308
8,ACGTCGGC,0.27
9,GACTCCGC,0.333
10,CCGATGAC,0.301
11,CCTCCTAG,-0.267
12,ACCGACAC,0.361
13,GGTCGGAC,0.369
14,ATGGCAAC,-0.184
15,CCTATGCA,-0.158
16,ATACCGCC,0.434
17,CGGAGCTA,0.446
18,AGCGGGAT,0.25
19,CCGACCGG,0.382
20,AAACCCGT,0.318
21,AGGCGCCA,0.041
22,CGCATAAA,-0.127
23,GTCTTAAA,0.179
24,CACCGAAG,0.253
25,ACTTTGGG,-0.0994

row,Sequence,PBM E-score
1,CAGCGTAG,-0.0828
2,ACCGGTAA,0.326
3,ACTCTGTG,-0.0679
4,CCAGAAAA,-0.296
5,CCTGAGCG,-0.0867
6,AAGTCCCT,-0.209
7,CCGCCAGC,0.356
8,AACGGTGG,0.245
9,GAGCGGAA,0.308
10,GAACTGCC,-0.118
11,ACTCCGGG,0.327
12,AACCGCCT,0.0427
13,AAGCGGAG,0.252
14,AACCCGCA,0.229
15,GGCGGAGA,0.388
16,CGAATTGA,-0.12
17,GGGTTTTA,0.322
18,CGGGGTTC,0.388
19,GGCGGTAC,0.361
20,GAGATACC,0.168
21,CTTTCACA,-0.0931
22,CGCCGGCG,0.428
23,AATGACCA,-0.133
24,AGCACCTC,-0.163
25,ACGGATAA,0.215

row,Sequence,PBM E-score
1,CAAGAGGG,-0.306
2,GTGGCACA,-0.325
3,ACAGGTCA,-0.136
4,CGGATCTC,0.103
5,ATACGGGC,0.103
6,CGCCGTTC,0.306
7,CGGTGTTC,0.399
8,GTCCGTTA,0.355
9,CCGCGGAC,0.362
10,AGCTTTAG,-0.226
11,AGGGCGAG,-0.295
12,ATCACCTC,0.0381
13,TATGTGAA,-0.344
14,CGGGTCTC,0.151
15,GGGGTTAA,0.404
16,ACGGGAAC,0.205
17,ACCCACTA,0.0277
18,GGCGGTAA,0.385
19,GACGGACC,0.316
20,GTCGGTCA,0.259
21,CGTTCGGA,0.243
22,AATGGTGA,-0.231
23,GGCGGCAC,0.343
24,CTGTTCGC,-0.0755
25,ACACCGAT,0.447

row,Sequence,PBM E-score
1,ACCGCTCG,0.357
2,AGCGGCGG,0.401
3,ATGTCGGA,0.303
4,CGCATCAA,0.126
5,GCGCGAAA,0.0664
6,GGACCGCC,0.288
7,ATCGGATG,0.168
8,AGCACCGA,0.476
9,CGCACGAA,-0.0424
10,CCCTCAAC,-0.125
11,GCCCGTTA,0.228
12,ATTGAGCC,0.0599
13,AGTCCGAG,0.237
14,CAACATTA,-0.0568
15,AAATGAGA,-0.261
16,TCGAAACA,-0.233
17,CAAACACC,0.352
18,CAGACCGC,0.272
19,TAAAAAGA,0.046
20,CGCAGTTA,0.359
21,ATAATCCG,0.103
22,TACCCCGA,0.407
23,ATCTCATA,-0.186
24,ACCGCCCG,0.345
25,CGCGCATA,0.112

row,Sequence,PBM E-score
1,AAACCCGA,0.395
2,CGAAGTTC,-0.147
3,ATCCCGAC,0.39
4,ATCGGACA,0.332
5,CGGCCATA,0.376
6,AACCCCTT,0.0178
7,ACGCCGGA,0.343
8,AGCTCCGC,0.406
9,AACCGCTG,0.0244
10,ACGTACCC,0.0314
11,CACATCTG,-0.103
12,AAGACCTT,-0.073
13,AACGGACG,0.224
14,CGCGGTAA,0.343
15,GTTTCTAA,0.0616
16,AAACTTGT,-0.145
17,ATCCAAAT,-0.103
18,CTACCGAA,0.0544
19,CAAAGCCC,0.285
20,ATCGGTTG,0.0401
21,AACCTAGC,-0.17
22,GCATAAGC,0.0731
23,GGACCTAA,0.365

# Source: the supplement of paper PMC3334620
